High-throughput results: PubChem BioAssay, University of Kansas High Throughput Screening Laboratory
Pf apPOL block: Pf-apPOL DNA polymerase inhibition; Recombinant Pf-apPOL, molecular beacon fluorescence, 1.5 h; inhibition, % at 10 µM; 210,000 compounds, 0.25% hits
mHTT-CaM PPI inh: inhibitors of human mutant huntingtin-calmodulin interaction; 190,000 compounds, 3.6% hits; P42858; AID 1671202; AlphaScreen His-mHTT/GST-CaM binding, luminescence; inhibition, % at 15 µM;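 note: 0% = both proteins with DMSO and 100% = one protein alone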
The depositor's hits bear a star. Hits are enriched below; roughly 3.6% of the tested compounds scored in any of these assays. Cut-off read from the data, not from the text of the source: active = inhibition above about 50%; inactive = the rest.

Results for CC(C)C(=O)Nc1ccc(C2(C(=O)N3CCN(c4ccccn4)CC3)CCCCC2)cc1 ?
Pf apPOL block: 4; mHTT-CaM PPI inh: 28

How did COc1ccc(OC)c(NS(=O)(=O)c2ccc3[nH]c4c(c3c2)CCCC4)c1 do in these assays?
Pf apPOL block: -1; mHTT-CaM PPI inh: 71*

Results for Cc1ccc2[nH]cc(CCNC(=O)CC3CCN(C(=O)c4ccccc4Cl)CC3)c2c1 ?
Pf apPOL block: 1; mHTT-CaM PPI inh: 79*

What do the screens show for `Cc1cccc(S(=O)(=O)N2CC3CN(C(=O)c4cccc(F)c4)CC(C2)O3)c1`?
Pf apPOL block: -2; mHTT-CaM PPI inh: -1

Results for Cc1cc(N2C(=O)c3ccc(C(=O)N4CC=C(c5ccccc5)CC4)cc3C2=O)no1 ?
Pf apPOL block: -3; mHTT-CaM PPI inh: 51*

Results for CC(=O)c1cc(C#N)c(SCC(=O)c2ccc(O)c(O)c2)nc1C ?
Pf apPOL block: 10; mHTT-CaM PPI inh: 88*

How did COc1ccccc1Nc1nc(-c2cccnc2)cs1 do in these assays?
Pf apPOL block: -2; mHTT-CaM PPI inh: 25

What do the screens show for `Cc1cc(NC(=O)c2ccc3c(c2)N(S(C)(=O)=O)CC3)ccc1F`?
Pf apPOL block: 2; mHTT-CaM PPI inh: -2

Results for COc1ccc(NC(=O)C2=C(C)NC(=O)NC2c2cccs2)c(OC)c1 (stereo not drawn) ?
Pf apPOL block: 0; mHTT-CaM PPI inh: 2

What do the screens show for `O=C(c1ccc2c(c1)C1C=CCC1C(c1ccc([N+](=O)[O-])cc1)N2)N1CCCC1` (stereo not drawn)?
Pf apPOL block: -17; mHTT-CaM PPI inh: 48

What do the screens show for `COc1ccc(C2Oc3c(OC)cccc3C3CC(c4ccc(C)o4)=NN32)cc1` (stereo not drawn)?
Pf apPOL block: -11; mHTT-CaM PPI inh: 83*

How did CCCCC(=O)NC(c1cccs1)c1cc([N+](=O)[O-])c2cccnc2c1O (stereo not drawn) do in these assays?
Pf apPOL block: 9; mHTT-CaM PPI inh: 96*

What do the screens show for `Cn1cccc1CN(C(=O)c1cc(=O)c2ccccc2o1)C1CC1`?
Pf apPOL block: -6; mHTT-CaM PPI inh: -1

What do the screens show for `COc1ccc([N+](=O)[O-])cc1NC(=O)C1CC(=O)NC(=N)S1` (stereo not drawn)?
Pf apPOL block: 59*; mHTT-CaM PPI inh: 1

How did Cc1ccc(-c2csc(=Nc3ccc(F)cc3)n2CCO)cc1 do in these assays?
Pf apPOL block: 0; mHTT-CaM PPI inh: 63*

What do the screens show for `OC[C@@H]1[C@@H](c2ccccc2)C(c2ccccc2)=NN1c1ccccc1`?
Pf apPOL block: -4; mHTT-CaM PPI inh: -21

What do the screens show for `COc1ccc(NC(=O)CN2CCC(C(=O)NCc3cccnc3)CC2)c(OC)c1`?
Pf apPOL block: -3; mHTT-CaM PPI inh: 1

What do the screens show for `CCCNc1cc(N2CCC(CCC(=O)Nc3ccc(OC)c(OC)c3)CC2)ncn1`?
Pf apPOL block: 5; mHTT-CaM PPI inh: 8

Results for COc1cccc(N2C(=O)CC(Sc3ccccn3)C2=O)c1 (stereo not drawn) ?
Pf apPOL block: 2; mHTT-CaM PPI inh: -3

How did O=C(c1ccc(Cl)cc1)N1N=C(c2ccc([N+](=O)[O-])cc2)CC1(O)C(F)(F)F (stereo not drawn) do in these assays?
Pf apPOL block: -1; mHTT-CaM PPI inh: 51*

How did COc1cccc(NS(=O)(=O)c2ccc3[nH]c4c(c3c2)CCCCC4)c1 do in these assays?
Pf apPOL block: -1; mHTT-CaM PPI inh: 98*

How did CNC(=O)c1c(NC(=O)c2cc(=O)c3ccccc3o2)sc2c1CCC(C)C2 (stereo not drawn) do in these assays?
Pf apPOL block: 0; mHTT-CaM PPI inh: 1

How did O=C(Nc1ccccc1Br)C1CCN(C(=O)c2cccs2)CC1 do in these assays?
Pf apPOL block: -1; mHTT-CaM PPI inh: -2

Results for COc1ccc(NC(=O)c2cccc(NC(=O)c3ccc(Br)o3)c2)cc1 ?
Pf apPOL block: 1; mHTT-CaM PPI inh: 4

How did CCn1nccc1C(=O)Nc1cc(C)nn1-c1ccccc1 do in these assays?
Pf apPOL block: -4; mHTT-CaM PPI inh: -2

Results for CCCN1C(=O)Cc2cc(C(=O)N3CCN(c4ccc(C)cc4)CC3)ccc21 ?
Pf apPOL block: -5; mHTT-CaM PPI inh: 38

Results for Cc1cccc(NS(=O)(=O)c2cn(C)c3ncccc23)c1 ?
Pf apPOL block: 88*; mHTT-CaM PPI inh: 59*

How did CCOc1ccccc1NC(=O)c1c(NCc2ccccn2)sc2c1CCCC2 do in these assays?
Pf apPOL block: -27; mHTT-CaM PPI inh: 30

How did Fc1cccc(Cl)c1CSc1nnc2ccc(-c3cccnc3)nn12 do in these assays?
Pf apPOL block: -2; mHTT-CaM PPI inh: -5

What do the screens show for `O=C(Nc1ccc(F)cc1F)N1CCCC1c1cccc(F)c1` (stereo not drawn)?
Pf apPOL block: -3; mHTT-CaM PPI inh: -7

Results for O=C(c1cccs1)N1CCCC(c2ccnc(Nc3ccc(F)cc3)n2)C1 (stereo not drawn) ?
Pf apPOL block: -3; mHTT-CaM PPI inh: 21

Results for CCCCOCC(O)C[N+]1(Cc2ccccc2)CCOCC1 (stereo not drawn) ?
Pf apPOL block: -2; mHTT-CaM PPI inh: -5

How did COC(=O)c1cc(S(=O)(=O)N2CCC(N3CCCCC3)CC2)cn1C do in these assays?
Pf apPOL block: -3; mHTT-CaM PPI inh: 3

Results for CCOC(=O)NN=C(C)c1cc(OCC(F)(F)F)ccc1OCC(F)(F)F ?
Pf apPOL block: -4

Results for O=[N+]([O-])c1cccc(N=Cc2cccc([N+](=O)[O-])c2O)c1 ?
Pf apPOL block: 0; mHTT-CaM PPI inh: 5

How did COc1cc(OC)c(CNc2ccc3c(c2)CCC3)cc1Br do in these assays?
Pf apPOL block: 1; mHTT-CaM PPI inh: 85*

What do the screens show for `COc1ccc(-c2nccc(C3CCCN(C(=O)c4cccs4)C3)n2)cc1` (stereo not drawn)?
Pf apPOL block: -5; mHTT-CaM PPI inh: 11

What do the screens show for `Fc1ccc(C2CC(c3ccccc3OC(F)F)n3ncnc3N2)cc1` (stereo not drawn)?
Pf apPOL block: -3; mHTT-CaM PPI inh: 16

How did COc1ccc(Cl)cc1CN1CCN(c2ccc(N3C(=O)CC(C)C3=O)cc2[N+](=O)[O-])CC1 (stereo not drawn) do in these assays?
Pf apPOL block: -17; mHTT-CaM PPI inh: 73*

Results for O=C(Nc1cc(Cl)cc(Cl)c1)c1ccc(F)c(S(=O)(=O)NC2CCCC2)c1 ?
Pf apPOL block: 31; mHTT-CaM PPI inh: 54*

How did c1csc(-c2noc(CN3CCCCC3c3nc(C4CC4)no3)n2)c1 (stereo not drawn) do in these assays?
Pf apPOL block: -5; mHTT-CaM PPI inh: -12

Results for O=C(Nc1ccc(F)c(F)c1)c1ccc(F)c(S(=O)(=O)NCCc2ccc(Cl)cc2)c1 ?
Pf apPOL block: -23; mHTT-CaM PPI inh: 50*

Results for CSc1nnc2c(n1)OC(/C=C/c1ccco1)Nc1ccccc1-2 (stereo not drawn) ?
Pf apPOL block: 0; mHTT-CaM PPI inh: 46

Results for COc1ccc2[nH]cc(CCN3CC(C(=O)Nc4ccc(C)cc4C)CC3=O)c2c1 (stereo not drawn) ?
Pf apPOL block: -3; mHTT-CaM PPI inh: 12

Results for CC(C)NC(=O)c1c(C(C)C)nn(-c2ccc(F)cc2)c1C(C)C ?
Pf apPOL block: -6; mHTT-CaM PPI inh: 1
